Molecules are shown by their SMILES. For some assays here: Entries with a potency or affinity are not part of this list.

What all share (set-up): scale not given: direction of the effect not stated beside the values
Experiment [1] has as its target Protein translocase subunit SecA (Escherichia coli (strain K12)) (UniProt P10408). In words: Assay to Identify E. coli SecA ATPase Inhibitors. The format is functional. Conditions: 30 µM.
For experiment [2], the target named is T1, Ubiquitin-activating enzyme e1, putative (Leishmania donovani (strain BPK282A1)) (UniProt E9BSI1).
T1 sequence (whole entry): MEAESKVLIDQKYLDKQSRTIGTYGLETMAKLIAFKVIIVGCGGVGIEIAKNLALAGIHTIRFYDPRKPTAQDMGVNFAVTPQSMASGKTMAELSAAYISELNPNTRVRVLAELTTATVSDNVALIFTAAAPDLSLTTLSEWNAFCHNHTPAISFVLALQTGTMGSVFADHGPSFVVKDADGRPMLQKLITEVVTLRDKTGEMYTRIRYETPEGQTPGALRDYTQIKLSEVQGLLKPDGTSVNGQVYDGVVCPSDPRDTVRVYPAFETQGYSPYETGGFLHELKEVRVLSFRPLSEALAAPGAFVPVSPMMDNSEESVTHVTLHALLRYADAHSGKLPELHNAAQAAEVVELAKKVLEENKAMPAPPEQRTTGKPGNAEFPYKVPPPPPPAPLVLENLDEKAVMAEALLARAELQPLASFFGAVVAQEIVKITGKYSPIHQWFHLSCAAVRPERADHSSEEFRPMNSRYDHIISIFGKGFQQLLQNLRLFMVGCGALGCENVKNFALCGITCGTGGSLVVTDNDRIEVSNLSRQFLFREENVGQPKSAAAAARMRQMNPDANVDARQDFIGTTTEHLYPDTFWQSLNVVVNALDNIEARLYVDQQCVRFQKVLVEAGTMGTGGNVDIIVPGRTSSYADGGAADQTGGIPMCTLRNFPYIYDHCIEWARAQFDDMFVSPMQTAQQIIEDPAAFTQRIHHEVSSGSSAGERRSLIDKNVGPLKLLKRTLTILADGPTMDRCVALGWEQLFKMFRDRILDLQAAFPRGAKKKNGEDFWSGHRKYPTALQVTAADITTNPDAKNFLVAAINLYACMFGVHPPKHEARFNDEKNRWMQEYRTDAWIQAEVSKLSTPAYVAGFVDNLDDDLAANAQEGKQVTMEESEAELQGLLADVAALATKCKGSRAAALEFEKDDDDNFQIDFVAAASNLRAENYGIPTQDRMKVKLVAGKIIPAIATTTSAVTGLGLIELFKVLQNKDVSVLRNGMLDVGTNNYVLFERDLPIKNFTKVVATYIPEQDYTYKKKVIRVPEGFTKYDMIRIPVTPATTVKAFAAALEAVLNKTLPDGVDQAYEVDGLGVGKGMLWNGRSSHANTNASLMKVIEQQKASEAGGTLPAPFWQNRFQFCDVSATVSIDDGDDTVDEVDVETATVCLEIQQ
In words: Leishmania donovani Ubiquitin Activating Enzyme (LdE1). The class given is functional. As to conditions: 30 µM.

The target in experiment [3] is AMP-activated protein kinase, AMPK (Homo sapiens) (UniProt P54646+O43741+P54619+Q9UGJ0+Q9Y478+Q13131+Q9UGI9). In words: AMP-dependent Kinase enzyme assay. An in vitro enzyme assay that detects ADP turnover that is directly proportional to AMPK activity. This uses naive AMPK that is activated during the assay with MK-8722. As to conditions: 30 µM. The class given is functional.

Experiment [4] concerns the target Sialic acid-binding Ig-like lectin 9 (Homo sapiens) (UniProt Q9Y336). Nature of the experiment: Hs-Siglec9 ALPHAscreen SOP 20170721. Conditions: 10 µM. (In general: Alpha assays give light when donor and acceptor beads are brought close together.)
The test system of experiment [5] is Trypanosoma cruzi. Nature of the experiment: Trypanosoma cruzi phosphomannomutase and mannose-1-phosphate guanylyltransferase assay. The class given is functional. Conditions: 10 µM.
In experiment [6] the target is T2, Arginase-2, mitochondrial (Homo sapiens) (UniProt P78540).
T2 sequence (whole entry): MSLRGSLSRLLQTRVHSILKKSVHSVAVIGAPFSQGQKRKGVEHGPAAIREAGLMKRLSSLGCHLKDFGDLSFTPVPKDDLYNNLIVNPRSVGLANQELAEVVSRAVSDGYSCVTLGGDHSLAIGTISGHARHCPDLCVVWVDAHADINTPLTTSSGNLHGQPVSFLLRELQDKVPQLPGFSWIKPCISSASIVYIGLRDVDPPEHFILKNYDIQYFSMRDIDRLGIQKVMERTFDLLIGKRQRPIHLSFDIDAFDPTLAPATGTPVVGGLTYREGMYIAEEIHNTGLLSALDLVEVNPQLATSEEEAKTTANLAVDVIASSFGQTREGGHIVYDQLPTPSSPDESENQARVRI
In words: in vitro enzyme assay to detect the production of urea directly proportional to the activity of Arginase II. Also: in the data most compounds retested in dose-response had high values. Conditions: 33.3 µM. The format is functional.

Experiment [7] has as its target T3, Proteasome subunit beta (Trypanosoma cruzi) (UniProt O96673).
T3 sequence (whole entry): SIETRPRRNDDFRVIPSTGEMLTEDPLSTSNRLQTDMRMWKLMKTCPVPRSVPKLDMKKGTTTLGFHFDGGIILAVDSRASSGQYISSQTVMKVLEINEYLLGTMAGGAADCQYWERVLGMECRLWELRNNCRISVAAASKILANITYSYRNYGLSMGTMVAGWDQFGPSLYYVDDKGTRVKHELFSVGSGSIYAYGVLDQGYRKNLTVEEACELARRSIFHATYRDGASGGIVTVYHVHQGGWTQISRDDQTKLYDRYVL
Nature of the experiment: Trypanosoma cruzi proteasome chymotrypsin-like activity (TcProtChymo) assay. Also: in the data most compounds retested in dose-response had high values. Conditions: 9.37 µM. The class given is functional.

Experiment [8] is filed under the species Homo sapiens. Nature of the experiment: To identify inhibition of the IFN signalling (Jak-Stat) pathway via expression of an eGFP reporter gene under the control of an IFN-stimulated response element (ISRE) containing MxA promoter. The format is functional. As to conditions: 30 µM. In general terms: Reporter assays use an easily measured gene product as a stand-in for the process of interest.

The target of experiment [9] is T4, Tyrosyl-tRNA synthetase, putative (Trypanosoma cruzi (strain CL Brener)) (UniProt Q4DSP6).
T4 sequence (whole entry): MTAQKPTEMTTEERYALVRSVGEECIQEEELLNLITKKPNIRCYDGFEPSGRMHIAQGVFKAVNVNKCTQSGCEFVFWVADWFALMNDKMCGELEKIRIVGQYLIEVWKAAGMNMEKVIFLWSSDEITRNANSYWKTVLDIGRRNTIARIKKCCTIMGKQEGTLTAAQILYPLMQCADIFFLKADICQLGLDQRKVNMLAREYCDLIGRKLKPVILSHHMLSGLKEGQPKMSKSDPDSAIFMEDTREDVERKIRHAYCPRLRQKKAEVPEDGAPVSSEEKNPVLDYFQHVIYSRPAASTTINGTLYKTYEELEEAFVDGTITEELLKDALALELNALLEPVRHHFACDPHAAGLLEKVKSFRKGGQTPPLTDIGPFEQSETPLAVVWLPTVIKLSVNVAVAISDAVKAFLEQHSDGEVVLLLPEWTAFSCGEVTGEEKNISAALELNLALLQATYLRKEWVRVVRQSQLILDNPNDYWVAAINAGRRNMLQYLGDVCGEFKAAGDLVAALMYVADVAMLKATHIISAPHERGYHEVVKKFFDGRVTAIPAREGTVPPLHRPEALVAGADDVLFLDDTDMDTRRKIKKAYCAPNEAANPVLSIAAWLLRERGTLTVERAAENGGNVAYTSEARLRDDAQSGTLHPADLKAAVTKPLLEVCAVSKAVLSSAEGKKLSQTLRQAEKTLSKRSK
Nature of the experiment: Trypanosoma cruzi tyrosyl tRNA synthetase (TcYRS) _High Tyrosine SOP. Also: in the data most compounds retested in dose-response had high values. The class given is functional. Conditions: 30 µM.

In experiment [10] the target is T4, Tyrosyl-tRNA synthetase, putative (Trypanosoma cruzi (strain CL Brener)). In words: Trypanosoma cruzi tyrosyl tRNA synthetase (TcYRS) SOP. The class given is functional. As to conditions: 30 µM.
Experiment [11] has as its target Chromo domain-containing protein 1 (Saccharomyces cerevisiae (strain ATCC 204508 / S288c) (Baker's yeast)) (UniProt P32657). Nature of the experiment: ScCHD-1 Enzyme Inhibition Assay. Also: in the data most compounds retested in dose-response had high values. The format is functional. Conditions: 30 µM.

Sequence of Sialic acid-binding Ig-like lectin 9 (Homo sapiens) (Q9Y336 whole entry): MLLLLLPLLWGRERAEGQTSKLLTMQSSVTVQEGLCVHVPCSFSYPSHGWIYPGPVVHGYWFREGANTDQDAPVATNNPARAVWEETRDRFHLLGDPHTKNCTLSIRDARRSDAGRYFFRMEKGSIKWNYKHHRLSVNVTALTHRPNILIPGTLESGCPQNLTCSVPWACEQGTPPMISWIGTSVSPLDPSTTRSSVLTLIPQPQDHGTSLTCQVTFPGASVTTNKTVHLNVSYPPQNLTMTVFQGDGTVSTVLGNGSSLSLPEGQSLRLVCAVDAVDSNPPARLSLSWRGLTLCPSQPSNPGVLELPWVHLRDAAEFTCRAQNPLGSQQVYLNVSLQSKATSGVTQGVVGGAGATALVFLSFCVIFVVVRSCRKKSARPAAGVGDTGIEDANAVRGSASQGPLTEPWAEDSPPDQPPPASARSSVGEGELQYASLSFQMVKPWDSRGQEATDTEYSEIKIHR
Sequence of Protein translocase subunit SecA (Escherichia coli (strain K12)) (P10408 whole entry): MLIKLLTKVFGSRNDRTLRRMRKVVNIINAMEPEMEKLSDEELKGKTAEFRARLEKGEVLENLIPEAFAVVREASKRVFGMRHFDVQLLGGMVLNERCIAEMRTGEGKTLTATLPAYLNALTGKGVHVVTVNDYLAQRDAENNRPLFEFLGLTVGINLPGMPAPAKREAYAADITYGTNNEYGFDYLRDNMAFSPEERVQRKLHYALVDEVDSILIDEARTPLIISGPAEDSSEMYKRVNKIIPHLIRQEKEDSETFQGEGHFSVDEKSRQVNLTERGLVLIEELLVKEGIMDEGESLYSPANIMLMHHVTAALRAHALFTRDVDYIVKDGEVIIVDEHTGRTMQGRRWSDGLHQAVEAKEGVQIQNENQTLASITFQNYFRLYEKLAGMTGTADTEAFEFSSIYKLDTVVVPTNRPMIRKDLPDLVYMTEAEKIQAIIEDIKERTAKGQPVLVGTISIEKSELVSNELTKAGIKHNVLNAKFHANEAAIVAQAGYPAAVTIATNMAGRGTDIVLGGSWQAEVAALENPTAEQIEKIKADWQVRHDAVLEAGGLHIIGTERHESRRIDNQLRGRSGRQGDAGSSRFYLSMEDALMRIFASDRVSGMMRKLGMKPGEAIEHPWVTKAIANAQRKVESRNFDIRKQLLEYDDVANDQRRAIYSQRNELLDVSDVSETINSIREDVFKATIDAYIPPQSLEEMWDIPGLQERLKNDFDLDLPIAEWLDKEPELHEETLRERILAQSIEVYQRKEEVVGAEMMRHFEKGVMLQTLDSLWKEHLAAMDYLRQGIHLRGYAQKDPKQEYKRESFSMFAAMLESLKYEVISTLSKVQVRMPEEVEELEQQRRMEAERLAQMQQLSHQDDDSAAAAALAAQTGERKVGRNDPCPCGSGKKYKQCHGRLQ
Sequence of Chromo domain-containing protein 1 (Saccharomyces cerevisiae (strain ATCC 204508 / S288c) (Baker's yeast)) (P32657 whole entry, the tested form may be a part): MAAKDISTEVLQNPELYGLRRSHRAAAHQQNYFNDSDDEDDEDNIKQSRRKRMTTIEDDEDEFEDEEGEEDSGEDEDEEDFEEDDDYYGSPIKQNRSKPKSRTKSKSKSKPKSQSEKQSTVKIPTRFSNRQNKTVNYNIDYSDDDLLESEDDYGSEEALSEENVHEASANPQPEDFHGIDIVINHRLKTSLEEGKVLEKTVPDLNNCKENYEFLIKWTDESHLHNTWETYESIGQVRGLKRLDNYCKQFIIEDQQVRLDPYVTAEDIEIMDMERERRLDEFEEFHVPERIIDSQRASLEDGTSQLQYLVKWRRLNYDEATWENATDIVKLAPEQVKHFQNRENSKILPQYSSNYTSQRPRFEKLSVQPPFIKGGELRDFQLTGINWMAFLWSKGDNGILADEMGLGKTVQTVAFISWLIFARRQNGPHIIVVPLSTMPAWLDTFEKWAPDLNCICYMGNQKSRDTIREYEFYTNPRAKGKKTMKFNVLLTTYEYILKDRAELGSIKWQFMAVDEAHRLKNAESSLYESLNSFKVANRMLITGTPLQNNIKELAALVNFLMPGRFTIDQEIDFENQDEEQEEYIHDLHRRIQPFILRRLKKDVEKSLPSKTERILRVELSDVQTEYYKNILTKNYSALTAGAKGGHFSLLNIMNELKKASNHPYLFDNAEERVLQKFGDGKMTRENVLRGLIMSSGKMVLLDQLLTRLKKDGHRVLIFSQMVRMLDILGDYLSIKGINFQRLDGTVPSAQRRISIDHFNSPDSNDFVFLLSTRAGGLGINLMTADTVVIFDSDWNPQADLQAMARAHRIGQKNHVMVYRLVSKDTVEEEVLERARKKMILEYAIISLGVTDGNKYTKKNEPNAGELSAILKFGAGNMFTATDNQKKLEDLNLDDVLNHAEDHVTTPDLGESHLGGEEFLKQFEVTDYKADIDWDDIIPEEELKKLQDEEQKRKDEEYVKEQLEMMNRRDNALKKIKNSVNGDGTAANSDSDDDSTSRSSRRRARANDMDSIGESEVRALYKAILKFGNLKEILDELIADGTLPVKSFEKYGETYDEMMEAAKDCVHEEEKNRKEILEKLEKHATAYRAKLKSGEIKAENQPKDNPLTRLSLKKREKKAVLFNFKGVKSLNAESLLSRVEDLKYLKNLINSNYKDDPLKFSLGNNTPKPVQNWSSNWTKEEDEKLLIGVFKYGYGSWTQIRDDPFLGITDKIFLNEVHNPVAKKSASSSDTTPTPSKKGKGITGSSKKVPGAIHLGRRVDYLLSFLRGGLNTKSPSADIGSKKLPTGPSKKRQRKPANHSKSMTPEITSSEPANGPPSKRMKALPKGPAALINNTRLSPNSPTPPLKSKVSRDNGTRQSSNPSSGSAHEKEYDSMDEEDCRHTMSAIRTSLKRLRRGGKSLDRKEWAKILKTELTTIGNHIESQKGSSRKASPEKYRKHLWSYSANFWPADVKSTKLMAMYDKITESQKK

Consider `Cn1cc(CN2CCCn3cnc(CN4CCCC4=O)c3C2)cn1`, for which the Percent Effect was -2.78% in experiment [1]; -2.67% in [2]; 4.3% in [3]; 32.8% in experiment [4]; -1.74% in experiment [5]; -23.5% in [6]. Further, the Percent Effect in experiment [7] was 3.76%; in experiment [8], -13.1%; in experiment [9], 1.04%; in experiment [10], 2.5%; in [11], -4.19%.
In the case of `CC(=O)Nc1nc(CN2CCCC2Cn2cncn2)cs1` (stereo not given), the Percent Effect was -7.57% in experiment [1]; 13% in [2]; -6.56% in experiment [3]; 16.5% in experiment [4]; 10.3% in experiment [5]; 2.85% in experiment [6]. Moreover, the Percent Effect in [7] is 9.29%; in experiment [8], 18.8%; in experiment [9], 9.71%; in experiment [10], 26.8%; in [11], -12.8%.
Turning to `O=C(NCC1CCOC1)N1CCN(Cc2ccc3c(c2)CCO3)CC1` (stereo not given), the Percent Effect in experiment [1] is -2.3%; in experiment [2], 15.8%; in experiment [3] it was -4.31%; in experiment [4], -5.79%; in [5] it was 2.33%; in experiment [6] it was -5.4%. The Percent Effect in [7] was 4.99%; in [8] it was -17.4%; in experiment [9] it was 9.36%; in experiment [10], 23.5%; in experiment [11] it was -7.08%.
As to `COc1cc(CNCCc2cnn(C)c2)cc2c1OCCO2`, the Percent Effect in experiment [1] was -5.21%; in experiment [2], 10.5%; in [3], 1.71%; in experiment [4], 15.7%; in [5] it was 1.32%; in [6], -1.92%. Further, the Percent Effect is 10.2% in [7]; 0.122% in experiment [8]; 4.41% in experiment [9]; 12.2% in experiment [10]; -6.6% in experiment [11].
`Cc1ncccc1O[C@H]1CCN(C(=O)c2cccs2)CC[C@@H]1O`: the Percent Effect was -1.97% in experiment [1]; -9.46% in experiment [2]; 7.91% in experiment [3]; 0.722% in [4]; -2.17% in [5]; -2.09% in experiment [6]. In addition, the Percent Effect in experiment [7] was 2.03%; in experiment [8] it was 4.21%; in experiment [9], 1.07%; in [10] it was -1.3%; in experiment [11] it was -0.631%.
In the case of `O=C(NCc1cc[nH]n1)N1CCCCC(N2CCCC2)C1` (stereo not given), the Percent Effect in experiment [1] is -3.54%; in experiment [2], -10.5%; in experiment [3] it was -9.14%; in [4] it was 11.7%; in experiment [5], 6.44%; in [6], 2.16%. The Percent Effect in experiment [7] is 1.27%; in experiment [8] it was 7.32%; in experiment [9], 7.39%; in experiment [10], 23.5%; in [11], 3.8%.
`Cc1ncsc1C(=O)NCCSCc1cccs1`: the Percent Effect in [1] was -1.5%; in experiment [2], 2.7%; in experiment [3], -1.07%; in experiment [4] it was 13.7%; in experiment [5] it was 3.44%; in experiment [6] it was -3.14%. Further, the Percent Effect in experiment [7] was 7.9%; in experiment [8] it was 16.5%; in experiment [9], 0%; in experiment [10], 11%; in experiment [11], -5.27%.
Take `Cc1cnn(CC(C)NCc2csc(-c3cnn(C)c3)n2)c1` (stereo not given): the Percent Effect in [1] is -0.0815%; in experiment [2] it was 19%; in experiment [3] it was -6.28%; in experiment [4], -4.12%; in experiment [5], -4.41%; in experiment [6], 0.645%. Moreover, the Percent Effect is 20.6% in experiment [7]; 14% in [8]; 7.29% in [9]; -10.1% in [10]; -26.4% in experiment [11].
For `COc1c(CNC2CCCOc3ccccc32)c(C)nn1C` (stereo not given), the Percent Effect in [1] was -6.71%; in [2] it was 5.41%; in [3], -2.77%; in experiment [4], 4.94%; in experiment [5] it was 3.81%; in experiment [6], 3.23%. Besides, the Percent Effect is 8.5% in [7]; -6.93% in [8]; 6.45% in experiment [9]; 11.1% in experiment [10]; -1.97% in experiment [11].
For `CN1CCN(c2cc(CCNC(=O)C3CCC3)nc(C3CC3)n2)CC1`, the Percent Effect in experiment [1] is -1.04%; in experiment [2] it was 12.2%; in [3] it was 4.69%; in experiment [4], 0.557%; in experiment [5], -4.74%; in [6], -0.232%. The Percent Effect in experiment [7] was 14.2%; in [8] it was 15.8%; in [9], 4.3%; in experiment [10] it was 9.09%; in experiment [11], -9.84%.
